Sampled rows, rich in hits. Any-hit rate of the full collection: about 6%.
DRD3 agonist = agonists of human D3 dopamine receptor | P35462 | D3R DiscoveRx beta-arrestin cells, luminescence, 90 min | max activation, % | 410,000 compounds, 0.58% hits | AID 652048; in the data active = max activation above about 30%
Target sequence (P35462 whole entry, looked up): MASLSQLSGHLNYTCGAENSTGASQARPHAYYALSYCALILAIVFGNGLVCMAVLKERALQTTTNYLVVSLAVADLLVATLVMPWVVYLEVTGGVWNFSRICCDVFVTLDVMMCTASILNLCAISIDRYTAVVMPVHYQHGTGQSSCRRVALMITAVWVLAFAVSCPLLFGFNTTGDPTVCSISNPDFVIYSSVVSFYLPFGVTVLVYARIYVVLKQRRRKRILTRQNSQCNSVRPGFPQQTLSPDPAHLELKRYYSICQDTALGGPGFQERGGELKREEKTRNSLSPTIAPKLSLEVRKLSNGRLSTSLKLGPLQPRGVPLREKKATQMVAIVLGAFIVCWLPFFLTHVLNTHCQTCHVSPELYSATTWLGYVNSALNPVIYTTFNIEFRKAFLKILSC
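Cells at 1500/well, incubated overnight, then treated with pinned compounds (dopamine as control) for 90 min at 37 degrees C. DiscoveRx reagent added for 30 - 60 minutes at room temperature; luminescence read.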
DRD3 antagonist = blocks the human D3 dopamine receptor. P35462. D3R cells, DiscoveRx beta-arrestin luminescence, antagonist mode; hits give low values. max response, negative = inhibition, %. 360,000 compounds, 2.5% hits; in the data active = max response below about -50%; inconclusive = no clear call, values can overlap the other calls
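Cells expressing the human receptor were seeded at 1500 cells/well, incubated overnight at 37 degrees C in 5% CO2, then exposed to library compounds with dopamine controls for 90 minutes at 37 degrees C before luminescent detection.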
D1 antagonist = antagonists of human D1 dopamine receptor; 360,000 compounds, 3.2% hits; HEK293 TREx D1 cells, calcium flux, dopamine EC80; hits give low values; activity change, negative = inhibition, % at 10 µM; P21728; in the data active = activity change below about -30%
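Using tetracycline-induced force-coupled D1 Hek293 cells and a calcium dye, signals were followed for 180 s after compound, then for 180 s after EC80 dopamine, to detect inhibitors.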
D1 agonist = human D1 receptor agonism | activation, % at 2 µM | AID 504660 | 360,000 compounds, 1% hits | P21728 | HEK293 T-REx D1 cells, calcium flux, agonist mode; in the data active = activation above about 30%
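Agonism was scored from calcium flux recorded over 180 s (1 read/s) after pintool compound addition, following a 10-cycle baseline. Cells were inducible force-coupled HEK293 TREx D1, plated overnight at 30 C and loaded with no-wash calcium dye.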
D1 PAM = enhances dopamine response at the human D1 receptor. HEK293 TREx D1 cells, calcium flux, dopamine EC20 potentiation. potentiation, % at 10 µM. 360,000 compounds, 0.036% hits. P21728. AID 504651; in the data active = potentiation above about 30%
Chronic BCR inh = inhibitors of chronic active B-cell receptor signaling. ABC-DLBCL IkBa-CBG/CBR reporter, luminescence ratio, 4 h. Potency, µM (doses to about 46.1 µM), actives largely listed as inhibitors. 340,000 compounds, 0.05% hits; active = well fitted inhibition curve with a large enough effect in the signal ratio, with a control signal flat, not every such curve was filed as active; inconclusive = small, poorly fitted or top-dose-only effect, or effect the other way, or a change in a side signal; the % refers to the signal ratio
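TMD8 human ABC-DLBCL cells with doxycycline-inducible IκBα–green luciferase fusion and unfused red luciferase, in 0.5% FBS medium; compounds up to 46 uM, 4 h at 37C. Green/red luminescence ratio, filter-overlap corrected, fitted to concentration-response curves.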
Numbers stand for hits; - = inactive; ? = inconclusive; . = not tested or not shown; ! = repeats disagree.

SMILES | DRD3 agonist | DRD3 antagonist | D1 antagonist | D1 agonist | D1 PAM | Chronic BCR inh
O=c1oc2ccccc2c2c1C1O[C@](c3ccsc3)(Cc3ccccc31)O2 | . | . | - | - | - | ?
CCOc1ccc(NS(=O)(=O)c2c(C)nc3sc(CC)nn3c2=O)cc1 | - | -52.6 | - | - | - | -
O=C(O)c1cccc(N/N=C/c2cc(Br)cc(Br)c2O)c1 | - | -64 | - | - | - | -
Cc1onc(-c2c(F)cccc2Cl)c1C(=O)OCC(=O)Nc1cccc(S(=O)(=O)N(C)C)c1 | - | -97 | . | . | . | .
COc1ccc(NC(=O)C2CCN(S(=O)(=O)c3c(C)noc3/C=C/c3ccco3)CC2)cc1 | - | . | - | - | - | .
Cc1ccc(-n2ncc3c(NNC(=O)c4ccccc4C)ncnc32)cc1 | - | . | -35.9 | - | - | ?
CCc1ccc(C2c3[nH]c4ccccc4c3CCN2C(=O)CN2CCN(CC)CC2)cc1 (configuration not stated) | - | -55 | - | - | - | ?
Cc1noc(C)c1CSCC(=O)N(C)CC(=O)Nc1ccc(F)cc1 | - | - | - | - | - | -
CCOC(=O)C1(Cc2ccccc2)CCN(Cc2csc(C(C)=O)c2)CC1 | - | - | -34.2 | - | - | -
O=C(NCc1ccccc1)c1ccco1 | - | - | - | - | - | -
C[C@H](CO)N1C[C@H](C)[C@H](CN(C)C(=O)Nc2ccc(C(F)(F)F)cc2)OCc2cnnn2CCCC1=O | - | - | . | . | . | .
COc1ccc(N2CCN(CCCNC(=O)c3ccc4nc(N5CCCCC5)sc4c3)CC2)cc1 | - | . | -56.5 | - | - | .
N[C@H](C(=O)O)[C@@H]1CC(Cl)=NO1 | - | . | . | . | . | .
O=C(Cn1[nH]c(=O)c2ccccc2c1=O)N1CC=C(c2ccccc2)CC1 | - | - | -30.4 | - | - | -
COc1ccc(CN(C(=O)Cn2nnc(-c3ccc(C)o3)n2)C(C(=O)NCC2CCCO2)c2ccco2)cc1 (configuration not stated) | - | - | -42 | - | - | -
Cc1ccc2c(c1)C(Cc1ccccc1F)C(=O)N2 (configuration not stated) | - | . | -46 | - | - | .
Cc1ccc(NC(=O)CN(C)S(=O)(=O)c2cccc3nsnc23)c(C)c1 | - | . | - | - | - | .
Cc1c(NC(=O)c2ccc(C(C)(C)C)cc2)cccc1[N+](=O)[O-] | - | - | -42 | - | - | ?
CCOC(=O)c1ccc(NC(=O)Cn2nc(SC)c(S(=O)(=O)c3ccc(Cl)cc3)c2N)cc1 | - | . | - | - | - | .
CC(C)N(c1ccccc1)c1ccc(NC(=O)[C@@H]2O[C@H](CO)[C@@H](O)[C@H]2O)cc1 | - | - | . | . | . | .
CN(CCCCOc1ccc(F)cc1)Cc1ccccc1 | - | -83 | - | - | - | -
CC(=O)Nc1ccc(NC(=O)C(NC(=O)c2ccc(Cl)cc2)C(C)C)cc1 (configuration not stated) | - | - | . | . | . | .
Cn1c(N/N=C/c2cccs2)cc(=O)n(C)c1=O | - | - | - | - | - | -
COC(=O)c1cccc(S(=O)(=O)N2CCCCC2)c1 | - | ? | - | - | - | -
Cc1ccccc1-c1noc(-c2ccc(Cl)cc2)n1 | - | - | - | - | - | -
SMILES | DRD3 agonist | DRD3 antagonist | D1 antagonist | D1 agonist | D1 PAM | Chronic BCR inh
Cc1cc2c(s1)c1cnn(Cc3cccc(C(F)(F)F)c3F)c(=O)c1n2C | . | . | - | - | - | .
Cn1cc(C2=C(c3ccc(Cl)cc3Cl)C(=O)NC2=O)c2ccccc21 | - | - | - | 145 | - | -
O=C(CSc1nc2ccccc2[nH]1)N1CCN(c2ccccc2)CC1 | - | - | - | - | - | -
CCC(NC(=O)COC(=O)C1CC2CCCC(C1)C2=O)c1ccc(Br)cc1 (configuration not stated) | - | - | -56.2 | - | - | -
CN(C)c1ccc(N=Cc2nc(-c3ccccc3)oc2OC(=O)c2cccc(Cl)c2)cc1 | - | - | -32.1 | - | - | ?
CN(CCOC(=O)c1ccccc1)Cc1ccccc1 | - | ? | - | - | - | -
COc1ccc(OCCCN(C)Cc2ccccc2)cc1 | - | - | - | - | - | -
FCCCOc1ccc(/C=N/OCc2ccc(Cl)cc2)cc1 | - | - | - | - | - | -
CCN(CCCNC(=O)c1ccc(Sc2ccc(F)cc2)c(NC(C)=O)c1)c1ccccc1 | - | . | - | - | - | ?
COc1ccc(-c2noc(C3CCCN(C(=O)c4ccccc4)C3)n2)cc1 (configuration not stated) | - | - | -39 | - | - | -
Cc1ccc(CN2CC(N3CCN(CCO)CC3)CS2(=O)=O)cc1 (configuration not stated) | - | -61.4 | . | . | . | .
CCO/N=C/C(=O)Nc1ccc(F)cc1F | - | - | -75 | - | - | ?
CNc1ncnc2c1ncn2[C@H]1CN(Cc2cccc3ccccc23)C[C@@H](CO)O1 | 111 | - | . | . | . | .
CCN1CCC(N(Cc2ccc3c(c2)OCO3)C(=O)Nc2cc(F)ccc2F)CC1 | - | . | - | - | - | .
COc1ccc(C(=O)CSc2cc(C)[nH]c(=O)n2)cc1 | - | -51.1 | - | - | - | -
CCCCCC[N+](C)(C)CC/C=C1/c2ccccc2Sc2ccc(Cl)cc21 | - | -105 | -38 | - | - | -
CC(NC(=O)Cn1c(=O)oc2cc(S(=O)(=O)NCc3ccccc3)ccc21)c1ccccc1 (configuration not stated) | - | . | - | - | - | .
Cc1ccc(OCc2cc(C(=O)NCC(C)c3ccccc3)no2)cc1C (configuration not stated) | - | ? | -30.7 | - | - | -
CCOC(=O)C1CCCN(C(=O)COc2ccccc2F)C1 (configuration not stated) | - | - | -64 | - | - | -
CN(C)C(CNC(=O)c1cccc(S(=O)(=O)N(C)C)c1)c1ccccc1 (configuration not stated) | - | - | - | - | - | -
Cc1ccc(-c2nnn(CC(=O)N(c3cccc(O)c3)C(C(=O)NC(C)(C)C)c3cccs3)n2)o1 (configuration not stated) | - | - | - | - | - | -
O=S(=O)(Nc1ccc(Br)cc1)c1cccc(NC(=S)NCCN2CCOCC2)c1 | - | - | - | 52 | - | ?
CN1C(=O)CC(C)(c2ccccc2)C1=O (configuration not stated) | - | . | . | . | . | .
CCOC(=O)c1ccc(NC(=O)CSc2ccc3ccccc3n2)cc1 | - | . | - | - | - | ?
O=C(O)c1ccc(Cl)c(S(=O)(=O)NCC2CCCO2)c1 (configuration not stated) | - | -54 | - | - | - | ?
O=C(NCC(c1ccc(F)cc1)N1CCOCC1)c1cccc(Br)c1 (configuration not stated) | 40 | - | - | - | - | -
Cc1ccc(S(=O)(=O)CC(=O)N2CCN(c3nc4c(F)cccc4s3)CC2)cc1 | - | . | . | 56 | - | -
